Source: PubChem BioAssay
Pf growth 96h – P. falciparum growth inhibition at 96 hour, primary screen for plastid delayed-death inhibitors | P. falciparum luciferase reporter growth, 96 h | Potency, µM (series often up to 28.7 µM), without a hit: at the highest dose activity change, negative = inhibition, most hits filed as inhibitors | hit rate 6.9% among 320,000 | AID 504834; also: % is scaled to controls: 0 for no effect and ±100 for the full control effect
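96 h incubation, 37 C, 5% CO2, of luciferase-reporter P. falciparum-infected RBCs (2% hematocrit, 0.05% parasitemia final) with test compounds; endpoint luminescence.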
AMA1-RON2 inh – AMA1-RON2 (P. falciparum) interaction inhibition | AlphaScreen AMA1-biotinylated RON2 peptide binding | Potency, µM (series often up to 58.2 µM), inactives show at the highest dose activity change, negative = inhibition, hits mostly inhibitors | hit rate 0.2% among 360,000 | AID 720542;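 also: 0% = vehicle wells and -100% = peptide control; nearly all actives have a fitted effect of over 45% in size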
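AMA1 (3D7) with his tag at 25 nM final met compounds first, then biotinylated RON2 peptide at 25 nM; detection used donor plus acceptor beads, 10 µg/mL apiece, read by AlphaScreen after 30 min at room temperature.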
SARS PLP yeast – SARS-CoV PLP inhibition in yeast; S. cerevisiae expressing SARS-CoV PLpro, growth rescue; Potency, µM (titrated, usually from 32.9 µM), for inactives: top-dose activity, positive = growth rescue, actives largely listed as activators; hit rate 0.19% among 330,000; calls by dose curve; also: 0% is about no effect; nearly all actives have a fitted effect of over 55% in size
Pf growth 48h – P. falciparum growth inhibition at 48 hours (one generation). AID 504832. Potency, µM (doses to about 28.7 µM), for inactives: top-dose activity change, negative = inhibition, hits mostly inhibitors. hit rate 5.9% among 310,000. P. falciparum luciferase growth in erythrocytes, 48 h; also: % is scaled to controls: 0 for no effect and ±100 for the full control effect
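Parasite viability was followed by luminescence of a genomically integrated firefly luciferase. Cultures held 0.1% parasitemia at 2% hematocrit (final), incubated under 5% CO2 at 37 C.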
The depositor's hits bear a star; ? = inconclusive; / = not tested or not shown; [ ] = dose if it differs, or a comment. A selection: hits, their analogues and other compounds. The true share with any hit is near 9.4%. Unless noted, calls follow the shape of the dose curve; as a rule, active = well fitted curve in the direction sought with a large enough effect; inconclusive = small, poorly fitted or top-dose-only effect, or another doubt; inactive = no such curve, though single readings can be large; an effect the other way counts as inactive or inconclusive. Potency is read from the fitted curve at half-maximal effect.

SMILES	Pf growth 96h	AMA1-RON2 inh	SARS PLP yeast	Pf growth 48h
O=C(c1cccc(C(F)(F)F)c1)C1CCCN(Cc2ccccc2O)C1 (stereo not drawn)	8.3µM*	4%	0%	?
COc1ccc(CNCCS(=O)(=O)NN2CCOCC2)cc1	/	10%	0%	/
CCCC1NC(=S)N(C2CCCCC2)C1=O (stereo not drawn)	2.9µM*	-3%	9%	0%
Cc1cc(C(F)(F)F)nn1CC(=O)N1CCCCC1C (stereo not drawn)	?	7%	2%	6%
COC(=O)Cn1cc(C(=O)c2ccccc2F)c2ccccc21	1.7µM*	-2%	-7%	7%
COc1ccc(CN2CCCC(C(=O)c3ccc(Cl)cc3)C2)c(O)c1 (stereo not drawn)	-72%	1%	0%	0.83µM*
C=CCn1cnc2c(c1=O)c1nc3ccccc3nc1n2/N=C/c1cccc(OC)c1OC	-10%	-9%	4%	?
CCCCCc1nc2ccccc2c(=O)n1-c1ccc(Cl)cc1[N+](=O)[O-]	13µM*	-8%	-5%	4.7µM*
CNc1nc(NCc2ccc(N(C)C)cc2)c2sccc2n1	/	20µM*	/	/
C=CCNc1oc(-c2cccc3ccccc23)nc1C#N	?	-10%	-2%	46%
COc1ccccc1C(C#N)c1cccc(Cl)n1 (stereo not drawn)	-10%	5%	2%	-14%[0.00184 µM]
COc1ccc(C(=O)Nc2cccc(C(=O)N3CCN(C)CC3)c2)cc1	0.13µM*	2%	-1%	136%
O=C(NCC1CCCN(Cc2ccccc2F)C1)c1cccc(C(F)(F)F)c1 (stereo not drawn)	12µM*	1%	0%	-5%
CCn1c(=O)c([N+](=O)[O-])c(N2CCOCC2)c2ccccc21	10µM*	10%	-1%	8%
OCC(Cc1ccccc1)Nc1c2ccccc2nc2ccccc12 (stereo not drawn)	?	-10%[2.32 µM]	17%	2.6µM*
Cc1nnc(SCC(=O)N2CC(=O)Nc3ccccc32)n1Cc1ccccc1	-3%	-15%	4%	?
COc1ccc(S(=O)(=O)N2CCC(C(=O)NC3CC3)CC2)cc1C	3.3µM*	15%	3%	?
c1ccc(CNc2c3ccccc3nc3ccccc23)cc1	?	-2%	-2%	2.9µM*
CCc1ccccc1N=C1SCC(=O)N1C	0%	0%	-3%	1%
S=c1nc(C2CCCCC2)[nH]c2ccccc12	2.3µM*	50%	0%	-13%
OCCNc1nc(Nc2ccc(Br)cc2)nc2ccccc12	?	-9%	-9%	0.93µM*
CCCNC(=O)c1ccc(N2CCC3(CC2)CC(c2ccccc2)=NO3)c(NC(=O)c2ccco2)c1	1.2µM*	-1%	-6%	?
COc1ccc(OCCC(=O)Nc2ccccc2)cc1	6%	2%	-1%	26%
Cc1ccc(-c2noc(C3CCCN(C(=O)c4cccc([N+](=O)[O-])c4)C3)n2)o1 (stereo not drawn)	26%	0%	2%	26%
Cn1c2ccccc2c2cc(C(=O)NNC(=O)CCl)sc21	9.3µM*	111%	8%	?
SMILES	Pf growth 96h	AMA1-RON2 inh	SARS PLP yeast	Pf growth 48h
CCN(CC(=O)Nc1ccc(OC)c(OC)c1)CC(=O)Nc1ccccc1C(F)(F)F	-20%	66%	1%	0%
COc1cccc(C(=O)C2CCCN(C(=O)c3cccc(C#CC(C)(C)O)c3)C2)c1 (stereo not drawn)	12µM*	-4%	0%	?
CC1CC(C)(C)CC2(C1)NC(=O)N(CC(=O)NCc1ccccc1F)C2=O (stereo not drawn)	?	0%	1%	-2%
Cc1nnc2n(C)c(=O)c3c4c(sc3n12)COC(C)(C)C4	/	-14%	/	/
O=C(NC1CC1)C1CCN(S(=O)(=O)c2cc(Cl)ccc2Cl)CC1	0.083µM*	-11%	0%	-4%
Cc1ccccc1OCC(O)CN1CCCCC1 (stereo not drawn)	-28%	-4%	0%	0%
O=C(c1ccc(Cl)cc1)C1CCCN(Cc2cccc3cccnc23)C1 (stereo not drawn)	-5%	-5%	0%	9.3µM*
CCN(CC(=O)O)S(=O)(=O)c1cc(Cl)ccc1Cl	13µM*	-2%	2%	7%
O=C(NCC(=O)N1CCC2(CC1)NCCc1[nH]cnc12)c1cccc(Cl)c1	7%	-9%	-3%	15%
CCc1ccc(S(=O)(=O)/N=C2\C=C(Nc3ccc(O)cc3)C(=O)c3ccccc32)cc1	?	25µM*	-15%	0.74µM*
COCC(=O)Nc1ncc(S(=O)(=O)c2ccc([N+](=O)[O-])cc2)s1	24%	14%	2%	7%
Cc1ccc(CNC(=O)c2ccc(N3CCC4(CC3)CC(c3ccccc3)=NO4)c(N)c2)cc1	33%	3%	-3%	-13%
Cn1c(=O)oc2cc(S(=O)(=O)N3CCc4ccccc43)ccc21	16%	-2%	1%	?
O=C(NO)c1ccc(C(=O)N(C2CCCCC2)C2CCCCC2)cc1	6%	46%	1%	3.3µM*
COc1ccc(N(CC(=O)N/N=C(\C)c2ccccc2)S(=O)(=O)c2ccccc2)cc1	-24%	6%	2%	15%
N=c1c(S(=O)(=O)c2ccccc2)cc2c(=O)n3ccccc3nc2n1CCCN1CCOCC1	18%	-12%	3%	?
CS(=O)(=O)c1nc(S(=O)(=O)c2ccc(Cl)cc2)c(N2CCCCCC2)s1	13µM*	-1%	-4%	?
O=C(c1ccc(S(=O)(=O)c2ccc(Cl)cc2)cc1)N1CCOCC1	?	-4%	1%	5%
CC(Sc1nc2nn(-c3ccccc3)c(=O)c-2c2n1CCCCC2)C(N)=O (stereo not drawn)	/	3%	-5%	-16%
Oc1ccccc1Nc1nc(NCc2ccccc2)c2ccccc2n1	60%	36%	-4%	0.33µM*
Cc1nn(Cc2ccccc2Cl)c(C)c1NC(=O)c1cc(-c2ccc(F)cc2)on1	?	-2%	-3%	0%
CCN(CC(=O)NCc1cccs1)C(=O)/C=C/c1cc(Br)ccc1OC(F)F	10µM*	20%	11%[6.58 µM]	?
CCn1cc(C(=O)O)c(=O)c2cc(F)c(N3CCN(C(=O)Nc4ccccc4)CC3)cc21	5%	-4%	-1%	0.47µM*
Cc1nccn1CC(O)COc1ccccc1 (stereo not drawn)	?	2%	10%	24%
CC(C)(C)OC(=O)N1CCC[C@H]1c1nnc(SC/C=C/c2ccccc2)o1	?	-6%	-1%	10µM*
O=C1CN2C(=Nc3ccc(Br)cc3C2c2ccccc2)CCN1 (stereo not drawn)	24%	0%	-4%	-13%
COC(=O)C1(O)CC(CC(C)C)=NN1C(=O)c1ccccc1 (stereo not drawn)	0.29µM*	45%	-4%	11%
